# Shown is part of a subset that was picked to be rich in the strongest signals.
# B1: BIp1-His (Cryptococcus neoformans) (protein)
# chain: MFTKIFVALFAATAVLSAPVESAEKRITHTGRATFYSPSVGIGACGWQNTDEELVVALNAPQYALNADHNCGQSVRITNEQNGNQEIAKVVDLCPGCNDGDLDMSPALFGALNNNDFDQGVFPISWNFLPRDDTSSSN
# Key:
# Assay in all cases: glycan array binding signal (z-score within array); higher = stronger binding
# Settings in all cases: glycan notation: IUPAC condensed, linker removed
# [1] = biological target: Fuc(a1-2)Gal(b1-3)GalNAc
# How it was run: (§1)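 The Consortium for Functional Glycomics database supplied 3228 glycan arrays, of which those lacking an available protein sequence were dropped. The binding signal, a within-array Z-score, was averaged across arrays of the same protein sequence and across linkers. Negative scores can be read as non-binding.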
# [2] = biological target: Fuc(a1-2)Gal(b1-3)GlcNAc(b1-3)[Fuc(a1-2)Gal(b1-3)GlcNAc(b1-6)]GalNAc
# How it was run: as §1
# [3] = biological target: Fuc(a1-2)[Gal(a1-3)]Gal(b1-3)GlcNAc(b1-6)GalNAc
# How it was run: as §1
# [4] = biological target: Fuc(a1-2)[Gal(a1-3)]Gal(b1-4)[Fuc(a1-3)]GlcNAc(b1-3)GalNAc
# How it was run: as §1
# [5] = biological target: Fuc(a1-3)[Gal(b1-4)]GlcNAc
# How it was run: as §1
# [6] = biological target: Fuc(a1-3)[Gal(b1-4)]GlcNAc(b1-6)GalNAc
# How it was run: as §1
# [7] = biological target: Fuc(a1-3)[Gal(b1-4)]GlcNAc(b1-6)[Gal(b1-3)GlcNAc(b1-3)]Gal(b1-4)Glc
# How it was run: as §1
# [8] = biological target: Fuc(a1-3)[Gal3S(b1-4)]GlcNAc6S
# How it was run: as §1
# [9] = biological target: Gal(a1-3)Gal(b1-4)Glc
# How it was run: as §1
# [10] = biological target: Gal(b1-3)GalNAc(b1-3)Gal(a1-4)Gal(b1-4)Glc
# How it was run: as §1
# [11] = biological target: Gal(b1-3)[GlcNAc(b1-6)]GalNAc
# How it was run: as §1
# [12] = biological target: Gal(b1-4)GlcNAc(b1-2)Man(a1-3)[GlcNAc(b1-4)][Gal(b1-4)GlcNAc(b1-2)Man(a1-6)]Man(b1-4)GlcNAc(b1-4)GlcNAc
# How it was run: as §1
# [13] = biological target: Gal(b1-4)GlcNAc(b1-2)[Gal(b1-4)GlcNAc(b1-6)]Man(a1-6)[Gal(b1-4)GlcNAc(b1-2)Man(a1-3)]Man(b1-4)GlcNAc(b1-4)GlcNAc
# How it was run: as §1
# [14] = biological target: Gal(b1-4)GlcNAc(b1-2)[Gal(b1-4)GlcNAc(b1-6)]Man(a1-6)[GlcNAc(b1-4)][Gal(b1-4)GlcNAc(b1-2)[Gal(b1-4)GlcNAc(b1-4)]Man(a1-3)]Man(b1-4)GlcNAc(b1-4)[Fuc(a1-6)]GlcNAc
# How it was run: as §1
# [15] = biological target: Gal(b1-4)GlcNAc(b1-3)Gal(b1-4)GlcNAc(b1-2)Man(a1-3)[Gal(b1-4)GlcNAc(b1-3)Gal(b1-4)GlcNAc(b1-2)Man(a1-6)]Man(b1-4)GlcNAc(b1-4)[Fuc(a1-6)]GlcNAc
# How it was run: as §1
# [16] = biological target: Gal(b1-4)GlcNAc(b1-3)Gal(b1-4)GlcNAc(b1-2)[Gal(b1-4)GlcNAc(b1-3)Gal(b1-4)GlcNAc(b1-6)]Man(a1-6)[Gal(b1-4)GlcNAc(b1-3)Gal(b1-4)GlcNAc(b1-2)Man(a1-3)]Man(b1-4)GlcNAc(b1-4)[Fuc(a1-6)]GlcNAc
# How it was run: as §1
# [17] = biological target: Gal(b1-4)GlcNAc(b1-3)Gal(b1-4)GlcNAc(b1-3)Gal(b1-4)GlcNAc(b1-2)Man(a1-3)[Gal(b1-4)GlcNAc(b1-3)Gal(b1-4)GlcNAc(b1-3)Gal(b1-4)GlcNAc(b1-2)Man(a1-6)]Man(b1-4)GlcNAc(b1-4)GlcNAc
# How it was run: as §1
# [18] = biological target: Gal(b1-4)GlcNAc(b1-3)Gal(b1-4)GlcNAc(b1-3)Gal(b1-4)GlcNAc(b1-2)[Gal(b1-4)GlcNAc(b1-3)Gal(b1-4)GlcNAc(b1-3)Gal(b1-4)GlcNAc(b1-6)]Man(a1-6)[Gal(b1-4)GlcNAc(b1-3)Gal(b1-4)GlcNAc(b1-3)Gal(b1-4)GlcNAc(b1-2)Man(a1-3)]Man(b1-4)GlcNAc(b1-4)[Fuc(a1-6)]GlcNAc
# How it was run: as §1
# [19] = biological target: Gal(b1-4)GlcNAc(b1-3)Gal(b1-4)GlcNAc(b1-3)Gal(b1-4)GlcNAc(b1-3)Gal(b1-4)GlcNAc(b1-2)Man(a1-3)[Gal(b1-4)GlcNAc(b1-3)Gal(b1-4)GlcNAc(b1-3)Gal(b1-4)GlcNAc(b1-3)Gal(b1-4)GlcNAc(b1-2)Man(a1-6)]Man(b1-4)GlcNAc(b1-4)[Fuc(a1-6)]GlcNAc
# How it was run: as §1
# [20] = biological target: Gal3S6S(b1-4)GlcNAc6S
# How it was run: as §1
# [21] = biological target: GalNAc(a1-3)GalNAc(b1-3)Gal(a1-4)Gal(b1-4)GlcNAc
# How it was run: as §1
# [22] = biological target: GalNAc(b1-4)Gal(b1-4)Glc
# How it was run: as §1
# [23] = biological target: GalNAc(b1-6)GalNAc
# How it was run: as §1
# [24] = biological target: GlcNAc(a1-4)Gal(b1-4)GlcNAc(b1-3)Gal(b1-4)GlcNAc
# How it was run: as §1
# [25] = biological target: GlcNAc(a1-4)Gal(b1-4)GlcNAc(b1-3)Gal(b1-4)[Fuc(a1-3)]GlcNAc(b1-3)Gal(b1-4)[Fuc(a1-3)]GlcNAc
# How it was run: as §1
# [26] = biological target: GlcNAc(b1-3)Gal(b1-4)GlcNAc(b1-2)Man(a1-3)[GlcNAc(b1-3)Gal(b1-4)GlcNAc(b1-2)Man(a1-6)]Man(b1-4)GlcNAc(b1-4)GlcNAc
# How it was run: as §1
# [27] = biological target: GlcNAc(b1-3)Gal(b1-4)GlcNAc(b1-3)Gal(b1-4)GlcNAc(b1-2)Man(a1-3)[GlcNAc(b1-3)Gal(b1-4)GlcNAc(b1-3)Gal(b1-4)GlcNAc(b1-2)Man(a1-6)]Man(b1-4)GlcNAc(b1-4)GlcNAc
# How it was run: as §1
# [28] = biological target: GlcNAc(b1-3)Gal(b1-4)GlcNAc(b1-3)Gal(b1-4)GlcNAc(b1-2)[GlcNAc(b1-3)Gal(b1-4)GlcNAc(b1-3)Gal(b1-4)GlcNAc(b1-6)]Man(a1-6)[GlcNAc(b1-3)Gal(b1-4)GlcNAc(b1-3)Gal(b1-4)GlcNAc(b1-2)Man(a1-3)]Man(b1-4)GlcNAc(b1-4)[Fuc(a1-6)]GlcNAc
# How it was run: as §1
# [29] = biological target: GlcNAc(b1-3)Gal(b1-4)GlcNAc(b1-3)Gal(b1-4)GlcNAc(b1-3)Gal(b1-4)GlcNAc(b1-2)Man(a1-3)[GlcNAc(b1-3)Gal(b1-4)GlcNAc(b1-3)Gal(b1-4)GlcNAc(b1-3)Gal(b1-4)GlcNAc(b1-2)Man(a1-6)]Man(b1-4)GlcNAc(b1-4)GlcNAc
# How it was run: as §1
# [30] = biological target: GlcNAc(b1-3)Gal(b1-4)GlcNAc(b1-3)Gal(b1-4)GlcNAc(b1-3)Gal(b1-4)GlcNAc(b1-2)Man(a1-3)[GlcNAc(b1-3)Gal(b1-4)GlcNAc(b1-3)Gal(b1-4)GlcNAc(b1-3)Gal(b1-4)GlcNAc(b1-2)Man(a1-6)]Man(b1-4)GlcNAc(b1-4)[Fuc(a1-6)]GlcNAc
# How it was run: as §1
binder,measurement,setting,value
B1,glycan array binding signal (z-score),[1],-0.387
same,glycan array binding signal (z-score),[2],-0.401
same,glycan array binding signal (z-score),[3],-0.487
same,glycan array binding signal (z-score),[4],0.249
same,glycan array binding signal (z-score),[5],0.066
same,glycan array binding signal (z-score),[6],-0.576
same,glycan array binding signal (z-score),[7],-0.013
same,glycan array binding signal (z-score),[8],-0.121
same,glycan array binding signal (z-score),[9],-0.171
same,glycan array binding signal (z-score),[10],0.446
same,glycan array binding signal (z-score),[11],0.127
same,glycan array binding signal (z-score),[12],-0.105
same,glycan array binding signal (z-score),[13],0.266
same,glycan array binding signal (z-score),[14],-0.02
same,glycan array binding signal (z-score),[15],2.12
same,glycan array binding signal (z-score),[16],0.623
same,glycan array binding signal (z-score),[17],1.97
same,glycan array binding signal (z-score),[18],3.26
same,glycan array binding signal (z-score),[19],2.08
same,glycan array binding signal (z-score),[20],1.12
same,glycan array binding signal (z-score),[21],-0.181
same,glycan array binding signal (z-score),[22],0.482
same,glycan array binding signal (z-score),[23],-0.887
same,glycan array binding signal (z-score),[24],-0.297
same,glycan array binding signal (z-score),[25],2.19
same,glycan array binding signal (z-score),[26],-0.301
same,glycan array binding signal (z-score),[27],1.87
same,glycan array binding signal (z-score),[28],2.23
same,glycan array binding signal (z-score),[29],2.51
same,glycan array binding signal (z-score),[30],3.44

# — the supplement of paper PMC8728848
